Reference: PubChem BioAssay (EPA / NIEHS)
Several values for one entry are separate records, joined by “and”; a condition that tells them apart may be missing. Equal values may be shown once. Inconclusive results are not listed. Activity calls are given as the source filed them. How the source made its calls, unless noted: active means hit-call score of the fitted dose curve at least 0.9, where 1 is the maximum; inactive means score below 0.9.

What was measured:
[1] = IUF_NPC2c_oligodendrocyte_migration_120hr: Leibniz Research Institute for Environmental Medicine (IUF) 120-hour Neural Progenitor Cell Migration Assay for Oligodendrocyte Migration (NPC2c) (AID 2284297);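 further: O4-positive oligodendrocyte migration distance divided by radial glia migration distance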
Procedure, shortened: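 Exposure runs 5 days from differentiation onset at 37C, seven concentrations plus solvent control, DMSO at most 0.1%, applied to primary hNPC spheres on laminin. After fixation, O4 immunostaining gives oligodendrocyte distance from the sphere core, relative to radial glia migration.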

[2] = IUF_NPC2a_radial_glia_migration_120hr: Leibniz Research Institute for Environmental Medicine (IUF) 120-hour Neural Progenitor Cell Migration Assay for Radial Glia Migration (NPC2a) (AID 2284298)
Procedure, shortened: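 Migration distance in um, sphere core edge to migration-area edge, derived by nuclei-density algorithm from Hoechst images after 120 h compound exposure. Primary hNPC spheres differentiated on poly-D-lysine/laminin in N2 medium, 37C; medium half-replaced day 3.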

[3] = IUF_NPC2a_radial_glia_migration_72hr: Leibniz Research Institute for Environmental Medicine (IUF) 72-hour Neural Progenitor Cell Migration Assay for Radial Glia Migration (NPC2a) (AID 2284299)
Procedure, shortened: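 Readout: mean of four manual brightfield measurements of radial glia migration distance (um) at 72 h. hNPC spheres (0.3 mm) exposed to 7 compound concentrations plus solvent control on PDL/laminin, 37C, 5% CO2; activity fitted relative to DMSO.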

[4] = IUF_NPC2b_neuronal_migration_120hr: Leibniz Research Institute for Environmental Medicine (IUF) 120-hour Neural Progenitor Cell Migration Assay for Neuron Migration (NPC2b) (AID 2284300)
Procedure, shortened: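 TUBB3-positive neurons are imaged after 120 h of differentiation, and their mean distance from the sphere edge is normalised to radial glia migration. Single 0.3 mm fetal hNPC spheres on poly-D-lysine/laminin received 7 compound concentrations, ≤0.1% DMSO, refreshed at day 3.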

[5] = IUF_NPC3_neuronal_differentiation_120hr: Leibniz Research Institute for Environmental Medicine (IUF) 120-hour Neuronal Differentiation Assay (NPC3) (AID 2284301)
Procedure, shortened: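 hNPC spheres, PDL/laminin, DMEM/F12 3:1 + 1% N2, 37C, 5% CO2; 7 concentrations + solvent control, 5 d exposure, half-change day 3. Fix 120 h; TUBB3/Hoechst ICC, CNN neuron calling; % neurons vs nuclei, DMSO-normalized.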

[6] = IUF_NPC4_neurite_length_120hr: Leibniz Research Institute for Environmental Medicine (IUF) 120-hour Neuronal Morphology Assay for Neurite Length (NPC4) (AID 2284302)
Procedure, shortened: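 hNPC spheres (0.3 mm, fetal brain GW 16-19) on PDL/laminin, DMEM:F12 3:1 + 1% N2, 37C 5% CO2; 7 concs + solvent control, day 0-5, half medium change d3; fix 120 h, TUBB3 ICC, mean neurite length um vs DMSO.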

[7] = IUF_NPC4_neurite_area_120hr: Leibniz Research Institute for Environmental Medicine (IUF) 120-hour Neuronal Morphology Assay for Neurite Area (NPC4) (AID 2284305; active means hit-call score of the fitted dose curve at least 0.9, where 1 is the maximum)
Procedure, shortened: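 hNPC spheres on PDL/laminin, N2 medium, 37C/5% CO2; dosed day 0, half-medium refresh day 3; fixed 120 h; TUBB3/Hoechst ICC, high-content imaging; neurite area = mean pixels per neuron (nuclei excluded); DMSO baseline, max 0.1%.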

[8] = IUF_NPC2-5_cytotoxicity_72hr: Cytotoxicity Assessment at 72 hours in the Leibniz Research Institute for Environmental Medicine (IUF) Neural Progenitor Cell Migration and Differentiation Assay for Cytotoxicity (NPC2-5) (AID 2284306; active means hit-call score of the fitted dose curve at least 0.9, where 1 is the maximum;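 further: LDH release into supernatant measured by resorufin fluorescence marking membrane damage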)
Procedure, shortened: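 hNPC spheres (0.3 mm), PDL/laminin, DMEM/F12 3:1 + 1% N2; cpd from d0, 7 concs + SC, DMSO max 0.1%; half-medium refresh d3. Readout: supernatant LDH via resorufin fluorescence (RFU), 72 h; gain-of-signal fit.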

[9] = IUF_NPC2-5_cytotoxicity_120hr: Cytotoxicity Assessment at 120 hours in the Leibniz Research Institute for Environmental Medicine (IUF) Neural Progenitor Cell Migration and Differentiation Assay (NPC2-5) (AID 2284307; active means hit-call score of the fitted dose curve at least 0.9, where 1 is the maximum)
Procedure, shortened: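 Membrane-integrity loss measured as LDH activity in medium supernatant via resazurin-to-resorufin fluorescence after 120 h exposure. hNPC spheres from GW 16-19 fetal cortex differentiated on poly-D-lysine/laminin, 37C, medium half-refreshed day 3; seven concentrations, DMSO max 0.1%.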

[10] = IUF_NPC2-5_cell_number_120hr: Cell Number Assessment at 120 hours in the Leibniz Research Institute for Environmental Medicine (IUF) Neural Progenitor Cell Migration and Differentiation Assay (NPC2-5) (AID 2284308);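 further: count of Hoechst-stained nuclei in migration zone around plated human neural progenitor spheres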
Procedure, shortened: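 Counting of all Hoechst-stained nuclei in the migration area at 120 h, versus DMSO control. Primary hNPC spheres differentiated on poly-D-lysine/laminin in N2 medium at 37C, dosed from day 0 (7 concentrations, DMSO ≤0.1%), half-refed day 3.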

[11] = IUF_NPC2-5_viability_120hr: Viability Assessment at 120 hours in the Leibniz Research Institute for Environmental Medicine (IUF) Neural Progenitor Cell Migration and Differentiation Assay (NPC2-5) (AID 2284312)
Procedure, shortened: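 Human fetal neural progenitor spheres (0.3 mm) plated on poly-D-lysine/laminin in N2 differentiation medium, exposed 120 h with half-medium refresh at day 3. Viability by alamar blue resazurin fluorescence; 7 concentrations, DMSO max 0.1%.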

[12] = IUF_NPC1_cytotoxicity_72hr: Cytotoxicity Assessment at 72 hours in the Leibniz Research Institute for Environmental Medicine (IUF) Neural Progenitor Cell Proliferation Assay (NPC1) (AID 2284332; active means hit-call score of the fitted dose curve at least 0.9, where 1 is the maximum;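 further: rising LDH signal means more cytotoxicity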)
Procedure, shortened: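 LDH in supernatant, resazurin→resorufin fluorescence (RFU), 72 h exposure, no re-dosing. Cells: primary hNPC spheres, one per well, EGF+FGF medium, 37C/5% CO2, pH 7.2-7.6. Fit: positive direction vs baseline and dynamic range.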

[13] = read-out: Monokine induced gamma interferon (MIG), CXCL9 (gene 4283); assay: BSK_KF3CT_MIG: BioMAP Diversity Plus: KF3CT Assay for Monokine induced gamma interferon (MIG) Biomarker Activity (AID 2284248); conditions: primary human keratinocytes with fibroblasts
Procedure, shortened: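 Parallel cultures were stained with SRB (560 nm) to check cytotoxicity. MIG was quantified by ELISA in a primary human skin keratinocyte/fibroblast co-culture 24 h post-dosing, with gain of signal fitted relative to DMSO.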

[14] = read-out: Interferon-inducible T-cell alpha chemoattractant (ITAC), CXCL11 (gene 6373); assay: BSK_hDFCGF_ITAC: BioMAP Diversity Plus: hDFCGF Assay for Interferon-inducible T-cell alpha chemoattractant (ITAC) Biomarker Activity (AID 2284251); conditions: primary human foreskin fibroblasts
Procedure, shortened: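 Measured by ELISA, the chemokine level serves as the endpoint in human skin fibroblast primary cultures 24 h after compound addition. Increases relative to DMSO-treated wells define activity.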

[15] = read-out: Plasminogen activator inhibitor-1 (PAI1), SERPINE1 (gene 5054); assay: BSK_KF3CT_PAI1: BioMAP Diversity Plus: KF3CT Assay for Plasminogen activator inhibitor-1 (PAI1) Biomarker Activity (AID 2284252); conditions: primary human keratinocytes with fibroblasts
Procedure, shortened: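 Keratinocyte + dermal fibroblast co-culture (human primary); 24 h post-dose; PAI-1 by ELISA; gain-of-signal fit vs DMSO control.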

[16] = read-out: Intercellular Adhesion Molecule 1 (ICAM1), ICAM1 (gene 3383); assay: BSK_BE3C_ICAM1: BioMAP Diversity Plus: BE3C Assay for Intercellular Adhesion Molecule 1 (ICAM1) Biomarker Activity (AID 2284278); conditions: primary human bronchial epithelial cells;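 on outcome: cell-surface ICAM-1 protein level quantified by ELISA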
Procedure, shortened: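 ELISA read-out of ICAM-1 on human lung bronchial epithelial primary cells, 24 h post-dosing; positive-direction curve fit, DMSO = baseline. SRB total-protein staining of parallel cultures flagged overt cytotoxicity.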

[17] = read-out: Interferon-inducible T-cell alpha chemoattractant (ITAC), CXCL11 (gene 6373); assay: BSK_BE3C_ITAC: BioMAP Diversity Plus: BE3C Assay for Interferon-inducible T-cell alpha chemoattractant (ITAC) Biomarker Activity (AID 2284279); conditions: primary human bronchial epithelial cells
Procedure, shortened: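 BE3C cells (human primary bronchial epithelium), 24 h compound exposure, I-TAC by ELISA, DMSO = negative control/baseline, positive fitting direction.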

[18] = read-out: Interleukin-8 (IL8), CXCL8 (gene 3576); assay: BSK_BE3C_IL8: BioMAP Diversity Plus: BE3C Assay for Interleukin-8 (IL8) Biomarker Activity (AID 2284280); conditions: primary human bronchial epithelial cells
Procedure, shortened: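 Dose human bronchial epithelial cells with chemical; incubate 24 h; quantify IL-8 by ELISA; fit response upward versus DMSO controls.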

[19] = read-out: Epidermal growth factor receptor (EGFR), EGFR (gene 1956); assay: BSK_BE3C_EGFR: BioMAP Diversity Plus: BE3C Assay for Epidermal growth factor receptor (EGFR) Biomarker Activity (AID 2284281); conditions: primary human bronchial epithelial cells
Procedure, shortened: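 ELISA read-out of EGFR levels on human bronchial epithelial primary cells collected 24 h post-dosing. DMSO served as negative control and baseline for gain-of-signal fitting.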

[20] = read-out: Matrix Metallopeptidase 9 (MMP9), MMP9 (gene 4318); assay: BSK_BE3C_MMP9: BioMAP Diversity Plus: BE3C Assay for Matrix Metallopeptidase 9 (MMP9) Biomarker Activity (AID 2284283); conditions: primary human bronchial epithelial cells
Procedure, shortened: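 MMP9 is measured by ELISA after a 24 h compound exposure of primary human bronchial epithelial cultures. Parallel SRB staining gives overt cytotoxicity. Values fitted in the positive direction against DMSO.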

Compound: CNC(=N[N+](=O)[O-])NCC1CCOC1 (stereo not given)
- outcome [1]: inactive
- outcome [2]: inactive
- outcome [3]: inactive
- outcome [4]: inactive
- outcome [5]: inactive
- outcome [6]: inactive
- outcome [7]: inactive
- outcome [8]: inactive
- outcome [9]: inactive
- outcome [10]: inactive
- outcome [11]: inactive
- outcome [12]: inactive

Compound: COc1ccc(CO)cc1
- outcome [13]: inactive
- outcome [14]: inactive
- outcome [15]: inactive
- outcome [16]: inactive
- outcome [17]: inactive
- outcome [18]: inactive
- outcome [19]: inactive
- outcome [20]: inactive

Compound: Oc1ccc(C2(c3ccc(O)cc3)c3ccccc3-c3ccccc32)cc1
- AC50 [13]: 7.47 µM (active) and 7.4 µM (active)
- AC50 [14]: 1.8 µM (active) and 1.21 µM (active)
- AC50 [15]: 5.43 µM (active)
- AC50 [16]: 7.57 µM (active) and 7.24 µM (active)
- AC50 [17]: 5.43 µM (active) and 5.42 µM (active)
- AC50 [18]: 6.88 µM (active) and 5.35 µM (active)
- outcome [19]: inactive
- AC50 [20]: 383 nM (active) and 5.33 µM (active)

Compound: CC(C)CCCCCCCOP(=O)(Oc1ccccc1)Oc1ccccc1
- outcome [1]: inactive
- outcome [2]: inactive
- outcome [3]: inactive
- outcome [4]: inactive
- outcome [5]: inactive
- outcome [6]: inactive
- outcome [7]: inactive
- outcome [8]: inactive
- outcome [9]: inactive
- outcome [10]: inactive
- outcome [11]: inactive
- outcome [12]: inactive
